Assay [1] can be described thus: rapamycin-like changes in RPL19A-GFP expression – cell-based, S. cerevisiae, multiplex flow cytometry, primary screen (AID 1862; in the data active means percent of DMSO control GFP below about 86%;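 further: lower values mimic rapamycin by blocking the RPL19A rise seen in DMSO cells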). The following applies: S. cerevisiae RPL19A-GFP strain, flow cytometry fluorescence, 3 h; at 10 µM; stronger effect = lower value. A general note: Flow cytometry measures light scatter and fluorescence of single cells or particles in a stream.
Assay [2] in a line: TOR pathway GLN3 branch reporter MEP2-GFP changes – S. cerevisiae, multiplex flow cytometry, primary screen (AID 1867;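 active means GFP response, as percent of the DMSO control, above the screen-wide mean plus 3 SD, about 139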;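 further: median GFP channel fluorescence of barcode-gated MEP2-GFP cells measured by flow cytometry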). As to conditions: S. cerevisiae MEP2-GFP strain, 3 h, at 10 µM, stronger effect = higher value, 100% means same as DMSO wells.
Assay [3] can be described thus: TOR pathway RTG branch CIT2 reporter changes – S. cerevisiae, GFP fusion, multiplex flow cytometry, primary screen (AID 1870;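 active means percent response above a set limit, the screen-wide mean plus 3 SD, cut at about 130% in these data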;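 further: barcoded CIT2-GFP strain pooled with four other GFP strains with rapamycin as positive control; median GFP fluorescence per well over plate mean of DMSO wells so 100% = DMSO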). The following applies: S. cerevisiae CIT2-GFP expression, 3 h, at 10 µM, stronger effect = higher value.
Assay [4] can be described thus: TOR pathway LAP4-GFP level changes – S. cerevisiae, multiplex flow cytometry, primary screen (AID 1873;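 active means GFP signal, as percent of the solvent control, above the screen mean plus 3 SD, about 149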). As to conditions: S. cerevisiae LAP4-GFP expression, 3 h, at 10 µM, stronger effect = higher value.
The nature of assay [5]: yeast AGP1-GFP level changes, GLN3 branch – cell-based, multiplex flow cytometry, S. cerevisiae, primary screen (AID 1887;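 active means GFP signal above the screen-wide mean plus 3 SD, that is over about 124.5% of the solvent control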;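 further: AGP1-GFP fusion strain of S. cerevisiae within a five-strain barcoded multiplex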). As to conditions: 3 h, at 10 µM, stronger effect = higher value.
A short description of assay [6]: reduced mouse 2C T cell binding to pMHC/ICAM-1 vesicles – MLPCN validation set, flow cytometry, LFA-1/ICAM-1 modulator project, pilot screen (AID 2523;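 active means response below a set limit, under 55% cells CD8-positive and vesicle-bound, and CD8 cells' 90th-percentile brightness under 279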;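 on vesicle binding response: mean PE anti-B7-1 fluorescence of CD8+ cells relative to row control; 100% = QL9-loaded vesicles with DMSO vehicle in the same plate row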). The following applies: 2C mouse CD8+ T cells, at 7 µM, stronger effect = lower value; double positive events: measured here: CD8+/vesicle+ event percentage.
Assay [7] addresses Integrin beta-1 (Homo sapiens) + Integrin alpha-4 (Homo sapiens) (UniProt P13612+P05556). The assay is described as follows: alpha4beta1 integrin LIBS antibody binding reduction – U937 cells, HUTS-21 mAb, flow cytometry, validation set, VLA-4 allosteric modulator project, pilot screen (AID 2674;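 active means inhibition above 50%, about 3 SD of the validation set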;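 further: antibody binding induced by the VLA-4 ligand LDV present at three times its Kd; 0% = LDV ligand with antibody and no compound and 100% = antibody without LDV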). As to conditions: HUTS-21 LIBS mAb binding, at 6.7 µM, stronger effect = higher value, binding induced by LDV ligand.

Assay [8] in a line: calorie-restriction mimetic ROS inhibitors, yeast – validation compound set, pilot screen (AID 2706;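 active means superoxide response below 65% of plate, a cut near 3 SD across the whole screen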;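 further: yeast exposed to compound for one week at 30 degrees C before staining; 100% = mean of all compound wells on the same plate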). As to conditions: S. cerevisiae aging, superoxide DHE fluorescence; at 10 µM; stronger effect = lower value.
For assay [9], the target named is Beta-adrenergic receptor kinase 1 (Homo sapiens) (UniProt P25098). Nature of the assay: GRK2 binders displacing RNA aptamer, biochemical, validation, human GRK2, bead flow cytometry (AID 488806;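 active means aptamer binding inhibition above 30%, about 3 SD of noise from non-fluorescent compounds; inactive means inhibition at or below 30%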). As to conditions: bead-bound GRK2, FAM-aptamer displacement, at 10 µM, stronger effect = higher value.
Assay [10] deals with Beta-2 adrenergic receptor (Homo sapiens) (UniProt P07550). The assay is described as follows: agonist-induced loss of surface beta2AR – cell-based, FAP fluorogen, flow cytometry, validation set, pilot screen (AID 504459;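 active means percent response above 42, roughly 3 SD of non-fluorescent test compounds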;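 further: agonist-driven loss of surface beta2AR via internalization measured by FAP dye flow cytometry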). The following applies: Am2.2-beta2AR cells, at 10 µM, stronger effect = higher value.
In assay [11] the target is AP-2 complex subunit beta (Homo sapiens) (UniProt P63010). The assay is described as follows: beta-arrestin/AP2 interaction blockers – biochemical, validation set, GST-AP2 beads, flow cytometry, pilot screen (AID 504541;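 active means inhibition above 54%, about 3 SD of non-fluorescent compounds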;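 further: AP2 carries R879A mutation and is captured from E. coli lysate; bead-bound FITC arrestin peptide fluorescence measuring arrestin peptide binding to AP2; 0% = DMSO wells and 100% = excess unlabeled arrestin peptide control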). The following applies: FITC arrestin peptide, at 10 µM, stronger effect = higher value, AP2 beta2 appendage fragment, R879A mutant.
Assay [12] is described as follows: cytosolic pH regulators acting via V-ATPase – S. cerevisiae, pHLuorin, HTS validation (AID 504600; in the data active means response above about 15%;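 further: plate controls were DMSO for no effect and reference compound for full effect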). The following applies: V-ATPase proton transport, at 10 µM, stronger effect = higher value.
Assay [13] deals with anti-desmoglein-3 scFv antibody binding to human DSG3. Nature of the assay: blockers of pathogenic pemphigus antibody–desmoglein-3 binding – biochemical, validation compound set, bead-based, flow cytometry, pilot screen (AID 588368;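 active means binding below the plate cutoff, the plate median minus 3 SD, with a reading above zero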;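 further: signal is the median channel fluorescence of bead-bound GFP antibody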). The following applies: Protein G beads, DSG3-Fc, scFv-GFP binding, at 10 µM, stronger effect = lower value.
Assay [14] can be described thus: Nile Red efflux blockade in pump-expressing yeast – validation compound set, multiplex, phenotypic, pilot screen (AID 588506;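 active means efflux inhibition above 0.42, the validation set average plus 4 SD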;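 further: Nile Red retained in cells so higher fluorescence means more efflux inhibition; 0 = negative control wells and 1 = enniatin B 25 µM full block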). As to conditions: S. cerevisiae pump-expressing triplex, Nile Red efflux flow cytometry; at 10 µM; stronger effect = higher value; the pumps come from Candida albicans.
For assay [15], the target named is ATP-binding cassette sub-family B member 6 (Homo sapiens) (UniProt Q9NP58). The assay is described as follows: blockers of ABCB6-driven porphyrin uptake – K562-ABCB6 cells, flow cytometry, validation set, pilot screen (AID 588550).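 Further: 0% = DMSO wells and 100% = benzethonium chloride 70 µM positive control.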 As to conditions: K562-ABCB6 porphyrin accumulation, 1 h, at 10 µM, stronger effect = higher value.
Assay [16] is described as follows: AML differentiation inducers, ER-HoxA9 marrow cells – cell-based, GFP/MAC1 double positive, flow cytometry, validation set, primary screen (AID 588685;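 active means differentiation response of at least 50%, scaled between solvent and reference control, from cells with both markers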;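 further: compound exposure lasts four days before antibody staining and flow analysis; 0% = DMSO wells and 100% = 5 µM fulvestrant positive control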). The following applies: stronger effect = higher value, normalized: vehicle 0, fulvestrant 100.

The values below come from PubChem BioAssay.

Records with an inconclusive call do not appear. The source made the active and inactive calls.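 How the source made its calls, unless noted: active means inhibition above the screen-wide mean plus 3 SD, about 51%; inactive means the rest.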

Sequence of Beta-2 adrenergic receptor (Homo sapiens) (P07550 whole entry, looked up): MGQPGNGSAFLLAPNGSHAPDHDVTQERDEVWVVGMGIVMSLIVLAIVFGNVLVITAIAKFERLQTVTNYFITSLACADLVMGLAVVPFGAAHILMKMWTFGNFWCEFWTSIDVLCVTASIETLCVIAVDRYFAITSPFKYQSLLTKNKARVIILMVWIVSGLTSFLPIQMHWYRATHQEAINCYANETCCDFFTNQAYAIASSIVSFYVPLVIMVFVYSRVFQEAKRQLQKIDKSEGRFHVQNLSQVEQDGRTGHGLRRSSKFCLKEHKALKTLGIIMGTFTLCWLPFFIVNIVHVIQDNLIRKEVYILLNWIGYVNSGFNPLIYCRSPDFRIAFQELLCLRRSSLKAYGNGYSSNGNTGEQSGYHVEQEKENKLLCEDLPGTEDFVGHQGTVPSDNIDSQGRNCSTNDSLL
Sequence of AP-2 complex subunit beta (Homo sapiens) (P63010 whole entry, looked up, the tested form may be a part, one chain of several): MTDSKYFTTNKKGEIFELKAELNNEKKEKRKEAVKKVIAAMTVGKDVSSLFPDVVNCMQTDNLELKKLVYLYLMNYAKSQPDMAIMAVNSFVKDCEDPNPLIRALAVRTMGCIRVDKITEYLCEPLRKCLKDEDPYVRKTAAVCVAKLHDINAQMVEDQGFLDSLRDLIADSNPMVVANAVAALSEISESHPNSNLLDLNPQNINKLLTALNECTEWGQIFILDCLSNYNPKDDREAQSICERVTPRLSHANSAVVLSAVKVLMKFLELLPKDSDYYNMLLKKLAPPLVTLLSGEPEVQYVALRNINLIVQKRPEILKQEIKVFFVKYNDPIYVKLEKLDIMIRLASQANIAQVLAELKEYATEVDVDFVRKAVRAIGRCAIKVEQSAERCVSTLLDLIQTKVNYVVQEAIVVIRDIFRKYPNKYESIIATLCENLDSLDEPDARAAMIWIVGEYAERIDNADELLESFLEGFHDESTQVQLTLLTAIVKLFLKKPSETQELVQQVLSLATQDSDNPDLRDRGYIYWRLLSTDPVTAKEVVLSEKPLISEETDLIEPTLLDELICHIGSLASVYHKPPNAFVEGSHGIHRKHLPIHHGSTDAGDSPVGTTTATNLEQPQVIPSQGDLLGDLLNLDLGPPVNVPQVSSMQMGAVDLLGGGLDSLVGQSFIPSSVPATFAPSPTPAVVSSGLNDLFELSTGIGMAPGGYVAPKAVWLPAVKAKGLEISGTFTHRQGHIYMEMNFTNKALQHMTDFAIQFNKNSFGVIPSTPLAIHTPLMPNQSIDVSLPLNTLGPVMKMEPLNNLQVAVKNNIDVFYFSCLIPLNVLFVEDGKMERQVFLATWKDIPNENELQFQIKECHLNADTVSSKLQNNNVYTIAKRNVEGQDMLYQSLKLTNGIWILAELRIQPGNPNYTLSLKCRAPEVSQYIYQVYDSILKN
Sequence of Beta-adrenergic receptor kinase 1 (Homo sapiens) (P25098 whole entry, looked up): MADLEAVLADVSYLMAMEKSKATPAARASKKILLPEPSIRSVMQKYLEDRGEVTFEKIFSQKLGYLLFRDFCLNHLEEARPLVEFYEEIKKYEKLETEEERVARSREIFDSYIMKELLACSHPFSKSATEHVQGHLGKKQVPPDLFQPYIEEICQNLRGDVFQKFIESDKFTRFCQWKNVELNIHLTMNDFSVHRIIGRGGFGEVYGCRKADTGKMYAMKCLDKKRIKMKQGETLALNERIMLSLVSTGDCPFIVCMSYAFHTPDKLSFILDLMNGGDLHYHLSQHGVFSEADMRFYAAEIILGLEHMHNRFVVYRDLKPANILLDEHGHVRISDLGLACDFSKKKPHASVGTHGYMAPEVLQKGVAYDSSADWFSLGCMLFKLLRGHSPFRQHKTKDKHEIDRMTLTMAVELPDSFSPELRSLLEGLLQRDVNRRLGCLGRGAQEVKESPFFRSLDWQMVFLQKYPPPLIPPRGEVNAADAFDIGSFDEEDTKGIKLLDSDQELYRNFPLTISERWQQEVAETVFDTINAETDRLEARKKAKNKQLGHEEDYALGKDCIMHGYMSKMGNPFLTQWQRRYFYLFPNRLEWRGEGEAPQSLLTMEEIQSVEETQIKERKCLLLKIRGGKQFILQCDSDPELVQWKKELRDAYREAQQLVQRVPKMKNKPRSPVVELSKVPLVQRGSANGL
Sequence of Integrin beta-1 (Homo sapiens) + Integrin alpha-4 (Homo sapiens) (P05556 whole entry, looked up): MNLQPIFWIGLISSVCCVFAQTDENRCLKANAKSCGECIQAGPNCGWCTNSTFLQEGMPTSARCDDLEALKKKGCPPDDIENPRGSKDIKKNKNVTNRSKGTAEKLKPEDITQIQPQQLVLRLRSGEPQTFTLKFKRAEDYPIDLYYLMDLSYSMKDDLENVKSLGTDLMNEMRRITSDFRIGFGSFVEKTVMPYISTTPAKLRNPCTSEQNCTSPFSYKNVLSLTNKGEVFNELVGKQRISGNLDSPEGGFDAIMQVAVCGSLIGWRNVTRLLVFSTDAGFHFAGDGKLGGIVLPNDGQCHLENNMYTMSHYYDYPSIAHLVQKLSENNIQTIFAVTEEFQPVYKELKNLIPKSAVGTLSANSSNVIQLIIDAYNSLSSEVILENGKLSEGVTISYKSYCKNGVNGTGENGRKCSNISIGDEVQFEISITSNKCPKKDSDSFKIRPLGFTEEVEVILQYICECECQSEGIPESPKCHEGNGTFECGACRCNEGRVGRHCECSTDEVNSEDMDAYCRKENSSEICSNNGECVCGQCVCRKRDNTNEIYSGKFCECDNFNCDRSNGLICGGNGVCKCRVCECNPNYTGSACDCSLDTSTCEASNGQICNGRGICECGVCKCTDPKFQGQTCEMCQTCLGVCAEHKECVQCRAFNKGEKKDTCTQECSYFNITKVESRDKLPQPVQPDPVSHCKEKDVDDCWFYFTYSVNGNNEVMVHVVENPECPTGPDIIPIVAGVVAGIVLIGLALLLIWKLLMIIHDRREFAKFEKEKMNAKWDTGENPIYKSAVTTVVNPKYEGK
Sequence of Integrin beta-1 (Homo sapiens) + Integrin alpha-4 (Homo sapiens) (P13612 whole entry, looked up): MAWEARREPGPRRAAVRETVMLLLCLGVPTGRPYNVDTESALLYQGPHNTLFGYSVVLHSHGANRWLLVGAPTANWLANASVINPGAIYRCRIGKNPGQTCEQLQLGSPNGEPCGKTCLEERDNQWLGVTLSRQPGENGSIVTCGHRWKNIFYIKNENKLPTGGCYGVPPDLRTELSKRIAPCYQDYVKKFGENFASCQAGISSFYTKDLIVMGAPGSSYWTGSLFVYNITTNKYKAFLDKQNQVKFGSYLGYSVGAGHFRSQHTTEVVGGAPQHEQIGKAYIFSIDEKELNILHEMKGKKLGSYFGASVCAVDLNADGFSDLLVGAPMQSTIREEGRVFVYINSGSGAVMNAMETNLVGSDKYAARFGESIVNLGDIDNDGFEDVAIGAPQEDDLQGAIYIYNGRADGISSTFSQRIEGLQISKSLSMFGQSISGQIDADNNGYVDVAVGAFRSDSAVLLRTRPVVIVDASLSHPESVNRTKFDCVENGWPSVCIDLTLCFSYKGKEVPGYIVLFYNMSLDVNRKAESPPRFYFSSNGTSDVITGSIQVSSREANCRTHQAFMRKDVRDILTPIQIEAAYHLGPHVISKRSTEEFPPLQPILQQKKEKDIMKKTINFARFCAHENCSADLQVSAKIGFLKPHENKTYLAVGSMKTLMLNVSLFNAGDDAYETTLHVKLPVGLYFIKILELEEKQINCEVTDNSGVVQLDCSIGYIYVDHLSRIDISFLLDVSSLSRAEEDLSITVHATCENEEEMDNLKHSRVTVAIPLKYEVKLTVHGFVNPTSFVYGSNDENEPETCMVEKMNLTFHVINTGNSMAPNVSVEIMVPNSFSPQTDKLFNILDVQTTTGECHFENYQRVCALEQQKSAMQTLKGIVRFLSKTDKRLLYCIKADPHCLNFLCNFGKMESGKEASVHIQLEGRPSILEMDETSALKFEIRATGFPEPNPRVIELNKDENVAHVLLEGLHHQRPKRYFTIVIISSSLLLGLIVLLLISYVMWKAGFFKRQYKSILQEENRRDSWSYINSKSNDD
Sequence of ATP-binding cassette sub-family B member 6 (Homo sapiens) (Q9NP58 whole entry, looked up): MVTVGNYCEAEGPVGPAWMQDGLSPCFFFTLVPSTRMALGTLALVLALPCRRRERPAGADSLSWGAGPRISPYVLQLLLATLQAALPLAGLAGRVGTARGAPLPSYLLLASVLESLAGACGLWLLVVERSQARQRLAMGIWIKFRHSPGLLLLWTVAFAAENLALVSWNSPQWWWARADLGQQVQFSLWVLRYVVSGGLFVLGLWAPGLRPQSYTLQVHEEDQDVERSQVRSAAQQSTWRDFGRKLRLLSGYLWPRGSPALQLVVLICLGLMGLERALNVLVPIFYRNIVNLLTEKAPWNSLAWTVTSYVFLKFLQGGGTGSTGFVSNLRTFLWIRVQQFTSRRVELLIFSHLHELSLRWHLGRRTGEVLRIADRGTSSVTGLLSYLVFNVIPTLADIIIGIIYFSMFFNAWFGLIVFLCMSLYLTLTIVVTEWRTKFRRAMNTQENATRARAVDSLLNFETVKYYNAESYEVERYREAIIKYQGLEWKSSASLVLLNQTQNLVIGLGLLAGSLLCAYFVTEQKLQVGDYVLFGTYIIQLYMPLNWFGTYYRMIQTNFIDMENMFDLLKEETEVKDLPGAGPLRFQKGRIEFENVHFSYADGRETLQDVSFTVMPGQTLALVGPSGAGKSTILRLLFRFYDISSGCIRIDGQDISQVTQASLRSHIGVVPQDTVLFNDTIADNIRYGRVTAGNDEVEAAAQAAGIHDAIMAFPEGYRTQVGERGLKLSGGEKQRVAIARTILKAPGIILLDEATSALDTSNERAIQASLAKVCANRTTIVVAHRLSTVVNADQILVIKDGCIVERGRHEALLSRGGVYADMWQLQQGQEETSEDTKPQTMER

On to `COc1ccc(N2CCN(C(=S)NCc3ccccc3)CC2)cc1`, for which the percent of DMSO control GFP in assay [1] was 91.7% (inactive). Moreover, the GFP response vs DMSO in assay [2] is 133% (inactive); in assay [4], 81.4% (inactive). Besides, in assay [3], the percent response of DMSO control is 101% (inactive). In [5], the GFP response, % of DMSO was 88.2% (inactive). Also, the double positive events in assay [6] came out at 65.5%. In addition, in assay [6], the vesicle binding response was 171% (inactive). Also, the inhibition – broadly, the relative decrease from the control value, in per cent – in assay [7] was 0.64% (inactive); in [11], 30.1% (inactive); in assay [15], 0% (inactive). In addition, the superoxide response (% of plate) in [8] was 82.1% (inactive). In addition, in [9], the aptamer binding inhibition is 2% (inactive). Further, the response was -3.32% (inactive) in [10] and -3.6% (inactive) in assay [12]. Further, in assay [13], the binding (% of control) was 108% (inactive). In addition, the efflux inhibition (fraction of control) in assay [14] is 0.16 (inactive). In addition, the differentiation response in assay [16] was 4.09% (inactive).
Consider `CCN(CCCc1ccccc1)CCCc1ccccc1`, for which, in assay [1], the percent of DMSO control GFP was 100% (inactive). Moreover, the GFP response vs DMSO was 103% (inactive) in [2] and 106% (inactive) in [4]. Moreover, the percent response of DMSO control in [3] was 102% (inactive). The GFP response, % of DMSO in assay [5] is 118% (inactive). This compound also gave a double positive events in assay [6] of 63.1%. Besides, the vesicle binding response in [6] is 202% (inactive). The values for the inhibition in [7], in assay [11] and in [15] were 27.8% (inactive), 34.3% (inactive) and 3% (inactive), respectively. In assay [8], the superoxide response (% of plate) was 118% (inactive). The aptamer binding inhibition in assay [9] was 0% (inactive). Moreover, the response in [10] was -9.83% (inactive); in assay [12], -9.09% (inactive). Besides, the binding (% of control) in [13] was 103% (inactive). Moreover, the efflux inhibition (fraction of control) in assay [14] was 0.04 (inactive). The differentiation response in assay [16] was -9.91% (inactive).
For `Cc1ccnc(NS(=O)(=O)c2ccc(N)cc2)n1`, the percent of DMSO control GFP in [1] is 102% (inactive). The GFP response vs DMSO is 99.7% (inactive) in assay [2] and 102% (inactive) in assay [4]. For the same compound, the percent response of DMSO control in [3] was 106% (inactive). For the same compound, in assay [5], the GFP response, % of DMSO was 111% (inactive). The same compound had a double positive events in assay [6] of 63.6%. The vesicle binding response in assay [6] is 203% (inactive). Besides, the inhibition is 19% (inactive) in assay [7], -0.12% (inactive) in [11] and -3% (inactive) in assay [15]. Moreover, the superoxide response (% of plate) in assay [8] was 92.2% (inactive). Also, the aptamer binding inhibition in [9] is -1% (inactive). In addition, the response is 5.51% (inactive) in [10] and -1.12% (inactive) in assay [12]. In [13], the binding (% of control) was 94% (inactive). The efflux inhibition (fraction of control) in assay [14] is -0.3 (inactive). Moreover, in [16], the differentiation response was 1.28% (inactive).
As for `O=C(O)CCCNc1ccc(S(=O)(=O)Nc2ccccc2C(=O)O)cc1C(=O)O`, the percent of DMSO control GFP in assay [1] is 105% (inactive). Besides, the GFP response vs DMSO in assay [2] is 94.1% (inactive); in assay [4], 83.5% (inactive). Further, the percent response of DMSO control in [3] is 116% (inactive). Further, the GFP response, % of DMSO in assay [5] is 97% (inactive). The same compound came in with a double positive events in assay [6] of 64.9%. The vesicle binding response in [6] was 187% (inactive). For the same compound, the inhibition in assay [7] is 12% (inactive); in [11] it was -4.62% (inactive); in assay [15] it was 17% (inactive). The superoxide response (% of plate) in assay [8] is 101% (inactive). Further, the aptamer binding inhibition in [9] was 5% (inactive). Also, the response in assay [10] was -8.58% (inactive); in assay [12], -5.39% (inactive). Besides, in assay [13], the binding (% of control) was 102% (inactive). Further, in assay [14], the efflux inhibition (fraction of control) was -0.14 (inactive). The differentiation response in assay [16] was 4.15% (inactive).
With `COc1ccc(CNC(=O)c2c(O)c3cccc4c3n(c2=O)CCC4)cc1`, the percent of DMSO control GFP in assay [1] is 104% (inactive). Besides, the GFP response vs DMSO in assay [2] was 105% (inactive); in assay [4] it was 94.4% (inactive). Besides, the percent response of DMSO control in [3] is 93.9% (inactive). Moreover, the GFP response, % of DMSO in assay [5] was 99.4% (inactive). Besides, the double positive events in [6] was found to be 57.5%. In addition, the vesicle binding response in [6] was 18.9% (inactive). For the same compound, the results for the inhibition in assay [7], in assay [11] and in [15] were -7.47% (inactive), 7.55% (inactive) and 5% (inactive), respectively. For the same compound, the superoxide response (% of plate) in assay [8] was 96.7% (inactive). The aptamer binding inhibition in assay [9] was 9% (inactive). The response was 4.63% (inactive) in assay [10] and -1.56% (inactive) in assay [12]. Further, the binding (% of control) in assay [13] was 99.5% (inactive). Besides, in assay [14], the efflux inhibition (fraction of control) is 0.62 (active). Also, the differentiation response in assay [16] was 1.17% (inactive).
